A short description of assay [1]: qHTS assay to identify small molecule agonists of H2AX (AID 1224845; active = well fitted activation curve with a large enough effect in the signal ratio in the repeat runs, not every such curve was filed as active; the % refers to the signal ratio; also: potency is read from the fitted curve at half-maximal effect). In short, it runs like this: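 Wild-type CHO-K1 cells, plated overnight, exposed 3hr at 37C to 15 concentrations (0.76% DMSO final). Lysed, then HTRF anti-pH2AX (S139) cryptate and anti-H2AX-d2 antibodies, 24 hr room temperature; 665/620 nm emission read.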
In general terms: qHTS replaces the single test concentration by a dilution series.

A short description of assay [2]: qHTS assay to identify small molecule agonists of H2AX - cell viability counter screen (AID 1224847; calls by dose curve; also: nearly all actives have a fitted effect of over 30% in size; also: potency is read from the fitted curve at half-maximal effect). In short, it runs like this: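 We seed wild-type CHO-K1 cells overnight, treat them for 3 hr at 37C with compounds in 15-concentration series, and quantify remaining viability by CellTiter-Glo luminescence.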
Assay [3] can be described thus: qHTS RealTime-Glo MT Cell Viability Assay in HepG2 cells - 24 hour (AID 1224867). Also: nearly all actives have a fitted effect of over 50% in size. Also: potency is read from the fitted curve at half-maximal effect. The gist of the method: (§1)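 HepG2 suspension premixed with RealTime-Glo reagents is plated at 600 cells per well and left 5 h at 37 C/5% CO2. Compounds in DMSO then go in, and bioluminescence reflecting viable cell number is recorded over 40 h.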
The nature of assay [4]: qHTS RealTime-Glo MT Cell Viability Assay in HEK293 cells - 32 hour (AID 1224868). Also: nearly all actives have a fitted effect of over 50% in size. Also: potency is read from the fitted curve at half-maximal effect. The gist of the method: (§2)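 Reads taken at 0, 8, 16, 24, 32 and 40 h from the same wells. HEK293 cells (600/well) carried RealTime-Glo reagents from seeding, with compound added after a 5 h settle at 37 C.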
Assay [5] can be described thus: A CellTox Green Cytotoxicity Assay to monitor cytotoxicity in HEK293 cells - 0 hour (AID 1224869). Also: % is scaled to controls: 0 for no effect and ±100 for the full control effect; nearly all actives have a fitted effect of over 50% in size. The gist of the method: (§3)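 Each value comes from one timepoint of a single continuous run in which HEK293 cells with CellTox Green were exposed to compound for up to 40 h at 37 C, dye fluorescence rising with cell death.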
A short description of assay [6]: qHTS RealTime-Glo MT Cell Viability Assay in HepG2 cells - 40 hour (AID 1224870). Also: nearly all actives have a fitted effect of over 50% in size. Also: potency is read from the fitted curve at half-maximal effect. The gist of the method:
(§4)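 HepG2 cells (600/well) mixed with RealTime-Glo MT reagent, settled 5 h at 37 C/5% CO2 before compound addition. Nonlytic NanoLuc luminescence from viable-cell prosubstrate reduction read repeatedly during 40 h treatment at 37 C.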

A short description of assay [7]: qHTS RealTime-Glo MT Cell Viability Assay in HEK293 cells - 16 hour (AID 1224872). Also: nearly all actives have a fitted effect of over 50% in size. Also: potency is read from the fitted curve at half-maximal effect. The gist of the method: as §2
Assay [8] in a line: qHTS RealTime-Glo MT Cell Viability Assay in HepG2 cells - 8 hour (AID 1224873). Also: % is scaled to controls: 0 for no effect and ±100 for the full control effect; nearly all actives have a fitted effect of over 55% in size. In short, it runs like this: as §4
The nature of assay [9]: qHTS RealTime-Glo MT Cell Viability Assay in HEK293 cells - 40 hour (AID 1224874). Also: nearly all actives have a fitted effect of over 50% in size. Also: potency is read from the fitted curve at half-maximal effect. As to max response: % is scaled to controls: 0 for no effect and ±100 for the full control effect. Particulars: RealTime-Glo luminescence; max response: stronger effect = lower value. The gist of the method: (§5)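 qHTS format; HEK293 cells with NanoLuc/prosubstrate reagent, 37 C/5% CO2 for 5 h pre-dosing; compounds 23 nL in DMSO; luminescence at each time point reflects viable cells.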
A short description of assay [10]: A CellTox Green Cytotoxicity Assay to monitor cytotoxicity in HEK293 cells - 24 hour (AID 1224875). Also: nearly all actives have a fitted effect of over 45% in size. Also: potency is read from the fitted curve at half-maximal effect. As to activity change: % is scaled to controls: 0 for no effect and ±100 for the full control effect. In short, it runs like this:
as §3

Assay [11] can be described thus: A CellTox Green Cytotoxicity Assay to monitor cytotoxicity in HepG2 cells - 16 hour (AID 1224876). Also: nearly all actives have a fitted effect of over 45% in size. Also: potency is read from the fitted curve at half-maximal effect. In short, it runs like this: (§6)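 Continuous culture of HepG2 cells with a membrane-impermeant DNA dye; rising fluorescence marks dead cells. Compound exposure lasted up to 40 h at 37 C, with reads every 8 h from 0 h.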
A short description of assay [12]: qHTS RealTime-Glo MT Cell Viability Assay in HepG2 cells - 32 hour (AID 1224877). Also: nearly all actives have a fitted effect of over 55% in size. Also: potency is read from the fitted curve at half-maximal effect. The gist of the method: as §1
Assay [13] in a line: A CellTox Green Cytotoxicity Assay to monitor cytotoxicity in HepG2 cells - 24 hour (AID 1224878). Also: nearly all actives have a fitted effect of over 45% in size. Also: potency is read from the fitted curve at half-maximal effect. As to Cytotoxicity: % is scaled to controls: 0 for no effect and ±100 for the full control effect. The gist of the method:
as §6

Assay [14] is described as follows: A CellTox Green Cytotoxicity Assay to monitor cytotoxicity in HepG2 cells - 40 hour (AID 1224879). Also: nearly all actives have a fitted effect of over 40% in size. Also: potency is read from the fitted curve at half-maximal effect. The gist of the method:
as §6

Assay [15] in a line: qHTS RealTime-Glo MT Cell Viability Assay in HEK293 cells - 0 hour (AID 1224880). Also: top concentration of the series differs between compounds; % is scaled to controls: 0 for no effect and ±100 for the full control effect; nearly all actives have a fitted effect of over 45% in size. In short, it runs like this: as §5
The nature of assay [16]: A CellTox Green Cytotoxicity Assay to monitor cytotoxicity in HEK293 cells - 32 hour (AID 1224881). Also: nearly all actives have a fitted effect of over 40% in size. Also: potency is read from the fitted curve at half-maximal effect. The gist of the method:
as §3

Assay [17] is described as follows: A CellTox Green Cytotoxicity Assay to monitor cytotoxicity in HEK293 cells - 40 hour (AID 1224871). Also: nearly all actives have a fitted effect of over 45% in size. Also: potency is read from the fitted curve at half-maximal effect. In short, it runs like this:
as §3

The nature of assay [18]: qHTS assay to identify small molecule agonists of the hypoxia (HIF-1) signaling pathway (AID 1224846; active = well fitted activation curve with a large enough effect in the signal ratio in the repeat runs, not every such curve was filed as active; the % refers to the signal ratio; also: % is scaled to controls: 0 for no effect and ±100 for the full control effect). In short, it runs like this: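 Measured by blue/green FRET after loading CCF4-AM: beta-lactamase expressed from a hypoxia response element in ME-180 cells. Test agents were delivered in DMSO and left 17 hrs; cells had been plated 5 hrs earlier in low-serum (0.5% dialyzed FBS) medium.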

Assay [19] in a line: qHTS assay to identify small molecule antagonists of the estrogen related receptor (ERR) signaling pathway from Tox21 library (AID 1224848). In short, it runs like this:
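Luminescent reporter read-out (ONE-Glo) from NTP's ERR cell line after 18 h treatment at 37 C with DMSO-dissolved Tox21 compounds; cells pre-plated 6 h beforehand at 2,000 per well.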

A short description of assay [20]: qHTS assay to identify small molecule agonists of the estrogen related receptor (ERR) signaling pathway from Tox21 library (AID 1224849; calls by dose curve; also: % is scaled to controls: 0 for no effect and ±100 for the full control effect; nearly all actives have a fitted effect of over 15% in size). Particulars: ERR reporter cell line, ONE-Glo luciferase, 18 h; at 92.4 µM (top of the series) unless noted. The gist of the method: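 We plated ERR reporter cells, waited 6 h, added compounds in DMSO by pin tool and incubated them 18 h at 37 C. ONE-Glo was then added and luminescence read after 30 min.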

Several values for one entry are separate records, joined by “and”; a condition that tells them apart may be missing. Identical values can stand only once. Values without a mark were called inactive. Results filed as inconclusive are left out. Activity calls are given as the source filed them. Unless noted, calls follow the shape of the dose curve; as a rule, active = well fitted curve in the direction sought with a large enough effect in the repeat runs; inconclusive = weak or mixed curves; inactive = no such curve, though single readings can be large; an effect the other way counts as inactive or inconclusive.

Consider `CCCCCCCCCC(=O)O[C@H]1CC[C@H]2[C@@H]3CCC4=CC(=O)CC[C@@H]4[C@H]3CC[C@]12C`, for which the Potency entry in [1], in assay [2], in [3], in assay [4], in assay [5] and in [6] was “inactive” each time. Moreover, the Potency result in assay [7], in assay [8], in assay [10], in [11], in assay [12] and in assay [13] was “inactive” throughout. Further, the Potency result in assay [14], in assay [15] and in assay [16] was “inactive” each time. For the same compound, the max response in [9] was 3.16%.

Turning to `CC(=O)c1cc2c(cc1C)C(C)(C)C(C)CC2(C)C` (stereo not given), the Potency in [1] was 101 µM (active); in assay [2], 89.8 µM (active); in assay [17] it was 19.5 µM (active); in [10] it was 19.5 µM (active); in [11], 38.9 µM (active); in [13], 38.9 µM (active). Further, in assay [14], the Potency is 38.9 µM (active). The Potency result in assay [3], in assay [4], in assay [5], in [6], in assay [8] and in assay [12] was “inactive” in each case. Further, in assay [15], the Potency result is “inactive”.

On to `Nc1ccc([N+](=O)[O-])cc1[N+](=O)[O-]`, for which the Potency entry in assay [1], in [3], in [5], in assay [6], in [17] and in assay [7] was “inactive” throughout. Further, the Potency result in assay [8], in [10], in assay [11], in [12], in [13] and in assay [14] was “inactive” throughout. The Potency entry in [15] and in [16] was “inactive” each time. Further, in assay [18], the outcome was inactive. The max response in assay [9] was -23.5%.

For `II`, the Potency result in assay [1], in [4], in [5] and in assay [7] was “inactive” each time. Further, the Potency in [2] was 80 µM (active); in assay [3], 15.5 µM (active); in [6] it was 5.49 µM (active); in [17], 38.9 µM (active); in assay [10] it was 38.9 µM (active); in assay [11], 38.9 µM (active). Further, the Potency in assay [12] is 7.76 µM (active); in [13], 34.7 µM (active); in assay [14], 38.9 µM (active); in assay [16] it was 38.9 µM (active). For the same compound, in assay [9], the max response is -3.85%.

For the compound `CCOP(=O)(OCC)Oc1ccc([N+](=O)[O-])cc1`, the Potency result in assay [1], in [2], in assay [3], in assay [4], in assay [5] and in [6] was “inactive” each time. Besides, the Potency result in assay [17], in [7], in assay [8], in [10], in assay [11] and in assay [12] was “inactive” throughout. Also, the Potency result in assay [13], in assay [14], in assay [15] and in [16] was “inactive” throughout. For the same compound, in assay [19], the Potency is 13.9 µM (active) and 12.2 µM (active). Moreover, the activity change, positive = activation in assay [20] is -65.4% and -61.8%.

For `BrCC(Br)C1CCC(Br)C(Br)C1` (stereo not given), the Potency entry in assay [1], in [3], in assay [5], in assay [6], in [17] and in assay [8] was “inactive” throughout. Also, the Potency result in assay [10], in [11], in [12], in [13], in [14] and in [16] was “inactive” throughout. Further, the outcome in [18] was inactive.

For `CN1C[C@H](CNC(=O)OCc2ccccc2)C[C@@H]2c3cccc4c3c(cn4C)C[C@H]21`, the Potency result in assay [1], in assay [2], in assay [5], in assay [17], in [8] and in assay [10] was “inactive” throughout. In addition, the Potency result in assay [15] and in [16] was “inactive” in each case. Further, the Potency was 21.3 µM (active) in assay [4]; 21.3 µM (active) in assay [7]; 23.9 µM (active) in assay [9]; 23.9 µM (active) in assay [11]; 23.9 µM (active) in assay [12]; 26.8 µM (active) in assay [13]. The Potency in assay [14] is 23.9 µM (active).

Take `[CH3][Sn]([CH3])([Cl])[Cl]`: the Potency entry in [1], in assay [3], in assay [5], in assay [6], in [17] and in [8] was “inactive” each time. The Potency entry in assay [10], in assay [11], in assay [12], in [13] and in [16] was “inactive” in each case. Also, the Potency in assay [19] was 69.7 µM (active) and 61.1 µM (active). For the same compound, the activity change, positive = activation in assay [20] was -70.4% and -43.3%.

(Values after PubChem BioAssay (Tox21).)
